{"source": "ChEMBL document CHEMBL3988442", "about": "“University of Dundee, Small-Polar-MMV Screening Library” (2021)", "note": "Potency and affinity values are given separately."}
{"biological_target": "Protein translocase subunit SecA (Escherichia coli (strain K12)) (UniProt P10408)", "sequence (P10408 whole entry)": "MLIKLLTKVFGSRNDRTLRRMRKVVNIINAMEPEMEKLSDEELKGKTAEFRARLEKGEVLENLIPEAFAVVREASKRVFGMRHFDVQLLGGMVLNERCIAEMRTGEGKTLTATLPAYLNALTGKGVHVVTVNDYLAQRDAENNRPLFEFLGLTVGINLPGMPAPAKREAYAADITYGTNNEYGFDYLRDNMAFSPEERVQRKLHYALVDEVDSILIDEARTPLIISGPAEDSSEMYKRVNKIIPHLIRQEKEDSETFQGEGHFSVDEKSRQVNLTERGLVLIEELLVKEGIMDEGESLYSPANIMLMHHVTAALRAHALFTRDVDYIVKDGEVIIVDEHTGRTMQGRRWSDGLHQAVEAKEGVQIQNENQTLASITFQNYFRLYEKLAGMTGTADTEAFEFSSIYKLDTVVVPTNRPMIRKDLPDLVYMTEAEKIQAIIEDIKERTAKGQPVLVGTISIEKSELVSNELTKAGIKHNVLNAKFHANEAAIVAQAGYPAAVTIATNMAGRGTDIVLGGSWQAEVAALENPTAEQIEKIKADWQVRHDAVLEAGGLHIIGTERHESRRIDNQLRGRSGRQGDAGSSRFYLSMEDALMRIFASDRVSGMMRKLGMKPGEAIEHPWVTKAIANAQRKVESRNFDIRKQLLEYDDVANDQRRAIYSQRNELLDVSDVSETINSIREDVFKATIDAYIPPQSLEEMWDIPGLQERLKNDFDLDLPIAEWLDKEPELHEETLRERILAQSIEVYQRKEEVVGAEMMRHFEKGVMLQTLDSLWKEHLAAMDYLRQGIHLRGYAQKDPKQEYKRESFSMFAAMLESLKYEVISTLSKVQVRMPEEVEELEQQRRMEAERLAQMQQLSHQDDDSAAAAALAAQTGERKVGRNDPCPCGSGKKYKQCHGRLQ", "assay": "Assay to Identify E. coli SecA ATPase Inhibitors", "assay_type": "functional", "set-up": "scale not given: direction of the effect not stated beside the values", "conditions": "30 µM", "units": {"Percent Effect": "%"}}
{"smiles": "COCCn1ccc(NC(=O)Nc2cccnc2)n1", "Percent Effect": -2.55}
{"smiles": "CCN(C(=O)CCCOc1ccccc1F)c1ccncc1", "Percent Effect": -5.32}
{"smiles": "O=C(NC1CC1)[C@@H]1CCO[C@@H]2CCN(C3CCOCC3)C[C@@H]21", "Percent Effect": 1.01}
{"smiles": "Cc1nc(C)n(CC2CCCN(c3ncnc4sccc34)C2)n1", "note": "(stereo not given)", "Percent Effect": -2.59}
{"smiles": "Cc1nn(C)c(Cl)c1C1CCCN1C(=O)c1cc(Cl)c[nH]1", "note": "(stereo not given)", "Percent Effect": -2.13}
{"smiles": "COc1c(C2CCCN2Cc2csc(C(C)C)n2)c(C)nn1C", "note": "(stereo not given)", "Percent Effect": -0.655}
{"smiles": "CNc1cncc(C2CCCN2Cc2ccccn2)n1", "note": "(stereo not given)", "Percent Effect": -2.75}
{"smiles": "CC(=O)Nc1nc(C(=O)N2CCCC2Cn2cc(C)cn2)cs1", "note": "(stereo not given)", "Percent Effect": -5.22}
{"smiles": "O=C(NCCN1CCCCCC1=O)c1ccn(-c2ccc(F)cc2)n1", "Percent Effect": 1.12}
{"smiles": "O=C(NCCCn1cccn1)N1CCCC1c1ccncc1", "note": "(stereo not given)", "Percent Effect": -5.24}
{"smiles": "CC(C)c1nnc(NC(=O)NCc2ccnc(N(C)C)c2)s1", "Percent Effect": 0.949}
{"smiles": "CC(NC(=O)N(C)Cc1ccc(Cl)s1)c1ccccn1", "note": "(stereo not given)", "Percent Effect": -2.39}
{"smiles": "CCc1nnc2n1CCN(C(=O)c1cnc3ccccc3n1)C2", "Percent Effect": -4.63}
{"smiles": "O=C(c1ccccc1N1CCOCC1)N1CCCC(n2cccn2)C1", "note": "(stereo not given)", "Percent Effect": -5.13}
{"smiles": "CSc1ccc(NC(=O)Nc2ccc3c(c2)N(S(C)(=O)=O)CC3)cc1", "Percent Effect": -1.27}
{"smiles": "OCC1CCCN1c1cc(NCCc2c[nH]c3ccccc23)ncn1", "note": "(stereo not given)", "Percent Effect": -4.95}
{"smiles": "CC1CCN(C(CNC(=O)CCn2cccn2)c2cccs2)CC1", "note": "(stereo not given)", "Percent Effect": -0.447}
{"smiles": "CSCC[C@H](N)C(=O)NCc1cc2n(n1)CCCN(C(=O)C1CCC1)C2", "Percent Effect": -0.458}
{"smiles": "COC(=O)c1ccc(N2CCN(C(=O)c3ccncc3)C(C)C2)cc1", "note": "(stereo not given)", "Percent Effect": -4.64}
{"smiles": "Cc1cccnc1NCCNC(=O)[C@H]1CNC[C@@H](C(=O)N2CCCC2)C1", "Percent Effect": -3.94}
{"smiles": "Cc1ccccc1CNC(=O)Cc1c(C)nc2cc(=O)[nH]n2c1C", "Percent Effect": -2.72}
{"smiles": "CC(Cn1ccnc1)NC(=O)C1(c2ccc(F)cc2)CC1", "note": "(stereo not given)", "Percent Effect": -2.91}
{"smiles": "O=C1NC(c2ccccc2)=N[C@@]12CC[C@@H]1CN(Cc3ccco3)C[C@@H]12", "Percent Effect": -0.246}
{"smiles": "Cc1nc(CO[C@@H]2CN(Cc3cnn(C)c3)[C@@H]3COC[C@@H]32)cs1", "Percent Effect": -0.847}
{"smiles": "COCC(=O)N1CCC[C@]2(C(=O)N(C)C)CN(c3ccccn3)C[C@@H]2C1", "Percent Effect": -2.73}
{"smiles": "O=C(c1ccc(Br)o1)N1CCCC(n2cncn2)C1", "note": "(stereo not given)", "Percent Effect": -5.45}
{"smiles": "CCCOc1ccc(NC(=O)NCCC(=O)N(C)C)cc1Cl", "Percent Effect": -2.86}
{"smiles": "COCCNC(=O)C1(c2ccccc2C)CCOCC1", "Percent Effect": -6.97}
{"smiles": "O=C(CN1CCN(CC(O)C2CC2)CC1)NCc1ccc(F)cc1", "note": "(stereo not given)", "Percent Effect": -3.06}
{"smiles": "Cc1cnn(CCNCc2nc(COc3ccc(F)cc3)no2)c1", "Percent Effect": -2.17}
{"smiles": "CN(C)C(=O)Cc1nc(CN2CCn3c(nnc3C3CC3)C2)cs1", "Percent Effect": -3.93}
{"smiles": "CC(C)c1ncc2c(n1)CN(Cc1nc(-c3cccs3)no1)CC2", "Percent Effect": -1.45}
{"smiles": "Cc1n[nH]cc1CNc1ccc2c(c1)N(C(=O)OC(C)(C)C)CCC2", "Percent Effect": -6.86}
{"smiles": "CCn1cc(N2Cc3nc(N)ncc3C2=O)cn1", "Percent Effect": -6.38}
{"smiles": "Cc1cccc(-c2ccc(C(=O)NCC(C)(C)C(N)=O)c(=O)[nH]2)c1", "Percent Effect": -5.4}
{"smiles": "CN(C)C(=O)CN1CCCC2(CCN(c3ccsc3)C2=O)C1", "note": "(stereo not given)", "Percent Effect": -1.45}
{"smiles": "Cc1nc(N2CCCC2)ncc1-c1cc(O)nc(N2CCCC2)n1", "Percent Effect": -4.52}
{"smiles": "O=C(c1ccc(C2CCCO2)s1)N1CCS(=O)(=O)CC1", "note": "(stereo not given)", "Percent Effect": -1.4}
{"smiles": "OC(CN1CCN(Cc2nnc(C3CC3)o2)CC1)c1ccccc1", "note": "(stereo not given)", "Percent Effect": -4.5}
{"smiles": "CC(=O)c1cc(CC(=O)NCc2ccc(CN(C)C)cc2)cs1", "Percent Effect": -2.94}
